Screening results (PubChem)
The sample as a whole holds a higher share of hits than the screen did.
mHTT-CaM PPI inh: mutant huntingtin-calmodulin interaction inhibitors – biochemical, AlphaScreen, primary screen | AID 1671202, 2021 | P42858 | AlphaScreen His-mHTT/GST-CaM binding, luminescence | actives 3.6% (n = 190,000) | inhibition, % at 15 µM;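 further: 0% = both proteins with DMSO and 100% = one protein alone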
Target sequence (P42858 whole entry, looked up, stated change not applied): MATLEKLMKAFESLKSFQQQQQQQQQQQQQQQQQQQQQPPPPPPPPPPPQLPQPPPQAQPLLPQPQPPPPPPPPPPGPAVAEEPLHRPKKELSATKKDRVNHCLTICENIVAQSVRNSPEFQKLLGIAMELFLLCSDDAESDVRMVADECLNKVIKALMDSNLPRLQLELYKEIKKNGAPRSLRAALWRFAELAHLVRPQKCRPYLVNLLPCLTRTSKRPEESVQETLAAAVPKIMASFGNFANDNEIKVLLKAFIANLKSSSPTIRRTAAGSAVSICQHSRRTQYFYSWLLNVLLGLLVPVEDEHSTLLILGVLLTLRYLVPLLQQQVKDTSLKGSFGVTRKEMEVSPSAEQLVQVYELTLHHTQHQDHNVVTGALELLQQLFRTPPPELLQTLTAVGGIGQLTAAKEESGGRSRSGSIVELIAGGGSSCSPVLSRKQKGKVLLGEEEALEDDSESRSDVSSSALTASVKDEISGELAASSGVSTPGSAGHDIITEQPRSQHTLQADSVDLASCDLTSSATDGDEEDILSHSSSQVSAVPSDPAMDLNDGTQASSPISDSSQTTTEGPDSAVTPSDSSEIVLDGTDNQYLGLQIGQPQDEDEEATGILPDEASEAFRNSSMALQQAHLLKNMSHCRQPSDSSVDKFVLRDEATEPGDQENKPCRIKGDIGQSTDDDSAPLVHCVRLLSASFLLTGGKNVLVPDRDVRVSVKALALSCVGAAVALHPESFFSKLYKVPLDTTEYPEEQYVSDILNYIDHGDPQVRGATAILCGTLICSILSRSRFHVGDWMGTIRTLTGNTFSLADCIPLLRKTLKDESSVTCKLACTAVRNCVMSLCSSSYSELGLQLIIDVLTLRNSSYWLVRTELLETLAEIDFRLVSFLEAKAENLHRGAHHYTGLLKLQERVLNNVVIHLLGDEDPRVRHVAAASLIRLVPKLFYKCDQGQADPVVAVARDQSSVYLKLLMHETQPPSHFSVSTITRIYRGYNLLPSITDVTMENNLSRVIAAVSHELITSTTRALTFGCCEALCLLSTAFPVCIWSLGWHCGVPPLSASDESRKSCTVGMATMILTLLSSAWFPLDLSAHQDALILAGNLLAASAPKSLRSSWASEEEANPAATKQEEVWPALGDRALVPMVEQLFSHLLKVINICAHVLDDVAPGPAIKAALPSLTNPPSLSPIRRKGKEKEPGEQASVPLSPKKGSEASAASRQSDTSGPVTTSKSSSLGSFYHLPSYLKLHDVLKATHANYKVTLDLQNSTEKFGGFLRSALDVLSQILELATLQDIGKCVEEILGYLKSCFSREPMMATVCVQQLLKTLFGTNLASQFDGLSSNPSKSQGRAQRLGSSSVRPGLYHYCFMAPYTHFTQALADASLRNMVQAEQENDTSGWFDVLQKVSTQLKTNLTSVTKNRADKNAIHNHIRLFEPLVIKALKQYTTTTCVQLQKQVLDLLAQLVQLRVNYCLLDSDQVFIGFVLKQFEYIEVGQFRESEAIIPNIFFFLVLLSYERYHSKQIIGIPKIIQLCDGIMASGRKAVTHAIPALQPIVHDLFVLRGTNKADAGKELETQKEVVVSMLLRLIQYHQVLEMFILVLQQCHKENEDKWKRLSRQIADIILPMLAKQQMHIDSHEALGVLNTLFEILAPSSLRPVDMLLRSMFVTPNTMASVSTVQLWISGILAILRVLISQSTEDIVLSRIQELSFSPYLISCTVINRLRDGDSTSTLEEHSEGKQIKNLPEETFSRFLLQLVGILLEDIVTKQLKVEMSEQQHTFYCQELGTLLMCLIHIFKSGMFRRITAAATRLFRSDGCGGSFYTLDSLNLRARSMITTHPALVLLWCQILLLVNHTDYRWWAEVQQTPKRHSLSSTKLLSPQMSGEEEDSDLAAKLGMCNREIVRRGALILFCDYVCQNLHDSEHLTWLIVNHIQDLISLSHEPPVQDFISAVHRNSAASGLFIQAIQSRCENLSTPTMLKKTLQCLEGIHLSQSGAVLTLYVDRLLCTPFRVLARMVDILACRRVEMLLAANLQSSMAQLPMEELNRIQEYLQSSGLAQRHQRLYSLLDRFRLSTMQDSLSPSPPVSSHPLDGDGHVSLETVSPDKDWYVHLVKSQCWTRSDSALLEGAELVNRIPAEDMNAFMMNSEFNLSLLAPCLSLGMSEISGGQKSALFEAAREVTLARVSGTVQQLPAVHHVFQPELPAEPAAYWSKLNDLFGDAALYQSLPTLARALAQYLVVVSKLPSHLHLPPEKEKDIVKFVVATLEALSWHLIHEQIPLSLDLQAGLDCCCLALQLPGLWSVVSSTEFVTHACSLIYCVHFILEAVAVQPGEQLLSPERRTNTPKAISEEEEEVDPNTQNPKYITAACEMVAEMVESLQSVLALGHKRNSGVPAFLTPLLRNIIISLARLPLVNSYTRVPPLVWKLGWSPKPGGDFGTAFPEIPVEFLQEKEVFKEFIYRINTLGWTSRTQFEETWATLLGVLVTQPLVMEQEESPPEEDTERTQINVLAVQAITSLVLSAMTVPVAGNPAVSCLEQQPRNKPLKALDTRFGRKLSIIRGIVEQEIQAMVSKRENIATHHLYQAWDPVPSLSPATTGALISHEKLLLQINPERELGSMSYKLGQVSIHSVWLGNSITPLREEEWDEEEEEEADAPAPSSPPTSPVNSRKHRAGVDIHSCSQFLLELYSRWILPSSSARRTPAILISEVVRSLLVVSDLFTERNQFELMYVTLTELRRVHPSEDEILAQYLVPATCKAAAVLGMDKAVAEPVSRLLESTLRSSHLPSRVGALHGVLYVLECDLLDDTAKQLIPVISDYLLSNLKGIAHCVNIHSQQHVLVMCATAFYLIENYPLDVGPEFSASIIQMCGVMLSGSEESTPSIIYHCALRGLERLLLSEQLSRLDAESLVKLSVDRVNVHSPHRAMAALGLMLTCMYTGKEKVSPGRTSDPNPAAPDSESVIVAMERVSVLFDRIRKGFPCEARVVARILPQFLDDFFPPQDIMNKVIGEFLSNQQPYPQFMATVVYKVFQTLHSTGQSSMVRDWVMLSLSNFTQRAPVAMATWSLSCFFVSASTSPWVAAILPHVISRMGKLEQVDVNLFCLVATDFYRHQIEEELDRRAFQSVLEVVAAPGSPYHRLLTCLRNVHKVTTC
Pf apPOL inh: Pf-apPOL inhibitors, biochemical, fluorescence; Recombinant Pf-apPOL, molecular beacon fluorescence, 1.5 h; inhibition, % at 10 µM; actives 0.25% (n = 210,000)
Starred values were filed as active, the others as inactive; x = no result shown; ! = not confirmed by another sample. No stated cut-off is given here; in the data, active means inhibition above about 50%; inactive means the rest.

SMILES	mHTT-CaM PPI inh	Pf apPOL inh
O=C(O)c1cc(-c2ccccc2)nc2ccccc12	-2	-1
O=C(Nc1nnc(Cc2c[nH]c3ccccc23)s1)c1ccccc1F	34	-6
O=C(c1ccc(C#CC2(O)CCCCC2)cc1)N1CCN(c2ccc(F)cc2)CC1	52*	-14
NC(=O)NC(c1ccccc1)c1cccc(Br)c1 (centres undefined)	1	-9
Cc1cccc(Cn2c3c(c(C)c2C(=O)NCc2ccccn2)CCCC3)c1	86*	4
O=C1OC(/C=C/c2cccc([N+](=O)[O-])c2)=NC/1=C/c1ccc(Cl)c(Cl)c1	10	0
COc1nn(C)cc1C(=O)N1CCC(c2nnc(-c3ccco3)o2)CC1	-19	-8
O=c1[nH]c2c(=O)[nH]c(=S)[nH]c2nc1C=C(O)c1ccccc1	x	90*
COc1cc(-c2nc(-c3cccs3)c(-c3cccs3)[nH]2)ccc1O	97*	0
Cc1cccc(NC(=O)CN2CCC3(CC2)N=C(c2ccc(F)cc2)C(=O)N3)c1	-8	-1
Cn1cnc2cc(NCc3ccc(Br)cc3)ccc21	16	5
CC1(C)CC(=O)C2=C(C1)N(c1ccccc1)C(N)=C(C#N)C2c1ccc(Br)s1 (centres undefined)	89*	-3
COc1ccc2nc(N=C(N)NC(=O)c3ccccc3)nc(C)c2c1	0	-4
CC(C)c1ccc(CNC(=O)C2(c3ccc(NC(=O)C4CC4)cc3)CCC2)cc1	-11	0
CCc1ccc(C(=O)N2CCC(COc3ccc(C(=O)NC(C)C)cc3)CC2)cc1	12	-4
CCCCSc1nnc2c(n1)OC(/C=C/c1ccco1)Nc1ccccc1-2 (centres undefined)	32	16
O=C(NCc1ccccn1)c1cccc(N2CCNC(c3ccccc3)C2)n1 (centres undefined)	85*	-20
Cc1cc(I)cc2c1NC(c1ccc(F)cc1)C1CC=CC21 (centres undefined)	54*	0
O=C1N=c2ccc(Br)cc2=C1c1sc(=O)n(-c2ccccc2)c1O	8	-6
COc1nccc(N2CCC(CC(=O)N3CCN(C(C)C)CC3)CC2)n1	4	-3
Cc1ccc(NC(=O)N2CC3CCCN3c3ccccc32)cc1Cl (centres undefined)	89*	-5
O=S(=O)(NC1CCCCC1)c1ccc2[nH]c3c(c2c1)CCCC3	87*	-5
Cc1ccc(C)c(N2CCN(C(=O)c3ccc(-c4nccnc4N(C)C)cc3)CC2)c1	94*	-4
O=C(NCCn1ncc2c(N3CCCCC3)ncnc21)c1cc2ccccc2o1	8	-6
Cc1ccc(-c2ncc(NC(=O)c3ccccc3)cn2)cc1	-3	-3
SMILES	mHTT-CaM PPI inh	Pf apPOL inh
Cc1ccc(-c2nc(C(=O)Nc3cccc(Cl)c3)cs2)n1C	30	-6
O=C(C=C1SC(=O)NC1=O)Nc1ncc(Cc2ccccc2F)s1	5	2
O=C(CSc1cn(Cc2ccc(Cl)cc2)c2ccccc12)N1CCCCC1	31	-3
COc1cc(/C=C2\SC(=Nc3ccccc3)NC2=O)cc(I)c1O	68*	3
CC1CCC(NC(=O)c2nc(-c3ccc(N4CCCC4)cc3)no2)CC1 (centres undefined)	2	2
Cc1cccc(C2=NN(C(=O)CN3CCOCC3)C(c3ccc(Cl)cc3)C2)c1 (centres undefined)	79*	-2
Cc1ccc(NC2CC(O)C(CO)O2)cc1[N+](=O)[O-] (centres undefined)	4	-2
COc1ccc(Nc2ncc3c(n2)CCN(Cc2cccc(C)c2)C3)c(OC)c1	9	-8
O=[N+]([O-])c1ccc(C2Nc3c(cccc3C(F)(F)F)C3C=CCC32)cc1 (centres undefined)	13	-5
Cc1ccc(-n2c(SCC(=O)Nc3ccc(C)cc3C)nc3c(c2=O)SCC3)cc1	5	-6
CCOc1ccc(/C=C2\N=C(c3cccc(F)c3)OC2=O)cc1	1	14
CCN1Cc2nnn(Cc3ccccc3)c2-c2cc(F)ccc2S1(=O)=O	94*	-3
O=C(Nc1cc(F)ccc1F)N1CCC2(CC1)Nc1cc(F)ccc1-n1cccc12	59*	-12
O=C(Cc1nc(-c2cccnc2)n[nH]1)Nc1ccc(F)c(F)c1	2	-1
CCn1cc2c3c(cccc31)CN(C(=O)c1ccc(OC)c(F)c1)CC2	52*	-5
COc1ccc(-c2nc3n(n2)C(c2ccccc2)C2=C(CCCC2=O)N3)cc1OC (centres undefined)	60*	0
O=c1[nH]c(=O)n(-c2ccccc2F)c(O)c1C=C1C=Nc2ccc(Br)cc21	100*	5
O=C(c1cccc(-c2nc(-c3ccc(F)cc3)no2)c1)N1CCOCC1	-18	1
O=C(Cc1noc2ccccc12)Nc1cccc(-c2ccc(N3CCCC3)nn2)c1	67*	-29
CC1CCN(C(=O)C2=NN(Cc3ccccc3)c3ccccc3S2(=O)=O)CC1	2	0
CCCCC[C@H](C)N1C[C@@H](COCc2ccccc2)Oc2cc(N3CC[C@@H](O)C3)ccc2S1(=O)=O	74*	-7
O=C1c2ccc(Cl)c([N+](=O)[O-])c2C(=O)c2cccc([N+](=O)[O-])c21	8	-4
COC(=O)c1cccc(C(=O)Nc2ccc(F)cc2Cl)n1	-17	0
Cc1ccc(C(=O)N2CCc3cn(C)c4cccc(c34)C2)cc1C	79*	-3
Cc1ccc(NC(=O)Cc2nc(-c3ccccn3)n[nH]2)cc1F	69*	-12
SMILES	mHTT-CaM PPI inh	Pf apPOL inh
CN(C)CC1CN(C(=O)c2ccncc2)CC12CCOCC2 (centres undefined)	-9	0
CC(C)(C)C1CCC(OCC(O)CN2CCC(CN3C(=O)c4cccc5cccc(c45)C3=O)CC2)CC1 (centres undefined)	100*	28
Nc1c(C(=O)Nc2ccc(Oc3ccccc3)cc2)nnn1Cc1ccccc1	11	-4
O=C1NCCCn2cc(S(=O)(=O)Nc3ccc(F)c(Cl)c3)cc21	0	-4
COc1ccc(OC)c(-c2cc3ccc(OC(=O)C(C)C)cc3oc2=O)c1	-3	-5
COc1cccc(-c2nc(C3CCN(C(=O)c4ccc(Cl)cc4)CC3)no2)c1	62*	1
Cc1cc(C)nc(N=C(N)Nc2ccc(Cl)c(C(F)(F)F)c2)n1	-12	-5
O=C(Nc1ccc2c(c1)OCO2)N1CCC(n2c(-c3ccco3)nc3cccnc32)C1 (centres undefined)	23	-1
CC1CCC(NCCN2CCOCC2)CC1 (centres undefined)	-1	-56
Cc1ccc(NC(=O)CN2CCN(C3c4ccccc4-c4ccccc43)CC2)cc1F	22	0
O=C(O)COCC(=O)Nc1ccccn1	x	-5
CC(C)CCNc1ccc(-c2nc(-c3cccc(F)c3)no2)cn1	-4	-2
COCCCN1COc2ccc3c(c2C1)OC(=Cc1cc(OC)c(OC)c(OC)c1)C3=O	29	-28
Cn1nc(-c2nnc(-c3ccccc3F)o2)c2c1CCN(C(=O)c1cccc(F)c1)C2	11	-3
COc1ccc(N2CCN(c3ncc4c(n3)CCN(Cc3cccc(F)c3)C4)CC2)cc1	51*	-4
